Results on eight compounds are retold here after PubChem BioAssay (NCI).

Test systems include HCT-15 colon; HT29 colon; SNB-75 CNS; SNB-19 CNS; U251 CNS; PC-3 prostate; SK-MEL-5 melanoma; UACC-62 melanoma; LOX IMVI melanoma; SK-MEL-28 melanoma; SK-MEL-2 melanoma; EKVX NSCLC; SN12C renal; UO-31 renal; TK-10 renal; ACHN renal; CAKI-1 renal; A498 renal; CCRF-CEM leukemia; MOLT-4 leukemia.
Experiment in all cases: NCI-60 one-dose screen, 48 h (100 = growth as untreated, 0 = no growth, -100 = all killed)
Holding throughout (settings): 10 µM unless noted

Compounds without any hit were thinned out: in the full panel of roughly 83,000, 20% have a hit.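 Method: cells in 96-well plates; compound added at one concentration; 48 h incubation; percent growth measured; values under 10 scored active.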 Values without a mark were called inactive. The source made the active and inactive calls.

Consider `O=C1Nc2ccc(F)cc2/C1=C\c1nc(-c2ccccc2F)n2ccccc12`, for which the growth in the assay on HCT-15 colon is 26.3%; with HT29 colon it was 13.8%; in the assay with SNB-75 CNS it was 95.8%; with SNB-19 CNS it was 94.3%; with U251 CNS, 73.5%; in the assay on PC-3 prostate it was 76.3%. For the same compound, the growth in the assay with SK-MEL-5 melanoma was 89.7%; in the assay with UACC-62 melanoma, 94.6%; in the assay on LOX IMVI melanoma it was 61%; with SK-MEL-28 melanoma it was 130%; with SK-MEL-2 melanoma, 38.3%; with EKVX NSCLC it was 102%. The growth with SN12C renal is 87.1%; in the assay with UO-31 renal it was 77.6%; in the assay on TK-10 renal, 97.5%; with ACHN renal, 8.93% (active); in the assay with CAKI-1 renal, 68.4%; with A498 renal it was 111%. The values for the growth in the assay on CCRF-CEM leukemia and in the assay with MOLT-4 leukemia were 70.8% and 81.2%, respectively.

With `O=C(Cn1cc(CN2C(=O)c3ccccc3S2(=O)=O)nn1)Nc1cccc(Cl)c1`, the growth with HCT-15 colon was 98.2%; in the assay with HT29 colon it was 109%; in the assay on SNB-75 CNS, 87.8%; in the assay with SNB-19 CNS, 115%; with U251 CNS, 112%; in the assay on PC-3 prostate, 104%. The growth was 106% with SK-MEL-5 melanoma; 97.4% in the assay on UACC-62 melanoma; 89.5% in the assay with LOX IMVI melanoma; 105% in the assay with SK-MEL-28 melanoma; 96.7% in the assay with SK-MEL-2 melanoma; 103% in the assay with EKVX NSCLC. The growth in the assay with SN12C renal was 110%; in the assay on UO-31 renal, 101%; in the assay with TK-10 renal, 103%; in the assay on ACHN renal it was 102%; in the assay with CAKI-1 renal it was 98.5%; in the assay with A498 renal, 110%. Also, the growth with CCRF-CEM leukemia was 104%; in the assay with MOLT-4 leukemia, 107%.

In the case of `CC1O[C@@H]2C[C@@](O)([C@H]1O)n1c3ccccc3c3c4c(c5c6ccccc6n2c5c31)C(=O)NC4=O` (stereo partly specified), the growth is 62% with HCT-15 colon; 28.6% in the assay on HT29 colon; 44.8% with SNB-75 CNS; 35% in the assay on SNB-19 CNS; 24.8% in the assay on U251 CNS; 41.2% with PC-3 prostate. In addition, the growth was 1.39% (active) in the assay on SK-MEL-5 melanoma; 9.56% (active) in the assay on UACC-62 melanoma; 7.1% (active) in the assay on LOX IMVI melanoma; 69.1% in the assay with SK-MEL-28 melanoma; 75.4% with SK-MEL-2 melanoma; 68.7% in the assay with EKVX NSCLC. The growth in the assay with SN12C renal was 55.1%; in the assay with UO-31 renal, 24.8%; in the assay with TK-10 renal it was 79.6%; with CAKI-1 renal, 28%; in the assay with A498 renal, 42.4%; in the assay on CCRF-CEM leukemia it was 27.9%. Further, the growth with MOLT-4 leukemia was 10.5%.

In the case of `N#CCC1=NC(c2cccs2)=Nc2ccccc2S1`, the growth is 109% in the assay on HCT-15 colon; 89.5% in the assay on HT29 colon; 94% with SNB-75 CNS; 87.9% in the assay on SNB-19 CNS; 87.7% in the assay with U251 CNS; 71.1% in the assay on PC-3 prostate. Further, the growth in the assay with SK-MEL-5 melanoma is 93.8%; in the assay with UACC-62 melanoma, 70.1%; with LOX IMVI melanoma, 99.1%; in the assay on SK-MEL-28 melanoma, 88.4%; in the assay with SK-MEL-2 melanoma, 96.9%; in the assay with EKVX NSCLC it was 105%. Besides, the growth with SN12C renal is 86.6%; in the assay on UO-31 renal, 79.1%; in the assay with TK-10 renal, 117%; in the assay on CAKI-1 renal, 95.6%; with A498 renal, 90.9%; in the assay on CCRF-CEM leukemia it was 90.8%. Also, the growth in the assay with MOLT-4 leukemia was 92.5%.

Regarding `CCOC(=O)Cn1c(=O)c2c3ccccc3n(C)c2n2nnc(-c3ccccc3)c12`, the growth was 114% in the assay on HCT-15 colon; 89.1% in the assay with HT29 colon; 105% with SNB-75 CNS; 115% in the assay with SNB-19 CNS; 87.8% with U251 CNS; 76.1% in the assay with PC-3 prostate. The growth with SK-MEL-5 melanoma was 74.1%; with UACC-62 melanoma, 72.8%; in the assay with LOX IMVI melanoma, 86.2%; in the assay on SK-MEL-28 melanoma it was 86.6%; in the assay with SK-MEL-2 melanoma, 97.1%; with EKVX NSCLC it was 85.8%. Moreover, the growth in the assay with SN12C renal is 81.8%; in the assay with UO-31 renal, 81.2%; in the assay with TK-10 renal, 129%; in the assay with CAKI-1 renal, 81.2%; in the assay with A498 renal it was 134%; in the assay on CCRF-CEM leukemia, 68.4%. Also, the growth with MOLT-4 leukemia is -40.7% (active).

With `Cc1ccc(C(=O)c2ccc(CC(=O)N/N=C/c3ccc(O)cc3O)n2C)cc1`, the growth in the assay with HCT-15 colon is 16.8%; with HT29 colon it was 64%; with SNB-75 CNS it was 31.1%; in the assay with SNB-19 CNS, 49.4%; with U251 CNS, 37.6%; in the assay with PC-3 prostate it was 61.1%. The growth in the assay with SK-MEL-5 melanoma is 39.3%; with UACC-62 melanoma, 29.8%; in the assay with LOX IMVI melanoma, 18.8%; in the assay with SK-MEL-28 melanoma, 46.4%; in the assay with SK-MEL-2 melanoma, 59.5%; in the assay on EKVX NSCLC, 34.2%. In addition, the growth was 55.7% in the assay on SN12C renal; 19.8% in the assay with UO-31 renal; 52.9% in the assay on TK-10 renal; 16.5% with ACHN renal; 46.6% with CAKI-1 renal; 87.4% in the assay with A498 renal. In addition, the growth is 16.8% in the assay with CCRF-CEM leukemia and 12.6% in the assay on MOLT-4 leukemia.

For `CC(C(=O)O)n1c(O)c(C=Nc2cccnc2)sc1=S` (stereo unspecified), the growth in the assay on HCT-15 colon is 98.4%; with HT29 colon it was 111%; with SNB-75 CNS it was 80.3%; with SNB-19 CNS it was 91.4%; with U251 CNS it was 86.3%; in the assay with PC-3 prostate, 88%. In addition, the growth in the assay with SK-MEL-5 melanoma was 95.5%; in the assay on UACC-62 melanoma, 88.8%; in the assay with LOX IMVI melanoma, 101%; in the assay on SK-MEL-28 melanoma, 113%; in the assay with SK-MEL-2 melanoma, 114%; with EKVX NSCLC, 96.4%. Also, the growth was 88.7% with SN12C renal; 50% with UO-31 renal; 111% with TK-10 renal; 102% with ACHN renal; 79.7% in the assay on CAKI-1 renal; 95.4% in the assay with A498 renal. Further, the growth in the assay with CCRF-CEM leukemia is 92.7%; in the assay on MOLT-4 leukemia, 94%.

Take `CCN(CC)CCN(CCN(CC)CC)c1ccccc1`: the growth in the assay with HCT-15 colon is 104%; with HT29 colon, 102%; in the assay on SNB-75 CNS, 79.1%; in the assay on SNB-19 CNS, 87.3%; with U251 CNS, 98.2%; in the assay with PC-3 prostate, 87.4%. For the same compound, the growth in the assay with SK-MEL-5 melanoma was 97.7%; with UACC-62 melanoma, 89.4%; in the assay on LOX IMVI melanoma, 88.7%; in the assay on SK-MEL-28 melanoma, 108%; with SK-MEL-2 melanoma it was 106%; in the assay with EKVX NSCLC, 97.2%. The growth in the assay with SN12C renal is 78.5%; with UO-31 renal, 66.4%; in the assay on TK-10 renal it was 102%; in the assay on CAKI-1 renal, 86.6%; in the assay with A498 renal it was 94.5%; in the assay on CCRF-CEM leukemia, 93.3%. The growth with MOLT-4 leukemia is 89.8%.
